Screening data as filed in PubChem BioAssay.
Pol beta inh-1 = DNA polymerase beta (human) inhibition; P06746; Pol beta primer extension/strand displacement, fluorescence kinetic; Potency, µM (titrated, usually from 114 µM), hits mostly inhibitors; 1.3% of 340,000 active
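Preincubation: enzyme (10 nM) with compound, 15 min, RT. Reaction: substrate added to 50 nM final. Reads: 0 and 10 min. Analysis: normalized, Hill fit.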
WRN inhibitor = blocks human WRN helicase | AID 651768 | 0.46% of 360,000 active | WRN helicase unwinding, fluorescent forked duplex, kinetic | Potency, µM (titrated, usually from 114 µM), usual class: inhibitors | Q14191; note: nearly all actives have a fitted effect of over 55% in size
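WRN at 20 nM final was preincubated with compound for 15 min at room temperature; reaction started with 100 nM forked duplex oligonucleotide carrying fluorophore and quencher plus 2 mM ATP (final). Unwinding followed kinetically by red fluorescence (ex 525/em 598 nm).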
Pol eta inh = blocks human DNA polymerase eta activity | recombinant Pol eta, fluorescent DNA replication assay | 1.2% of 390,000 active | Potency, µM (top dose mostly 114 µM), hits mostly inhibitors | AID 588591
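Fluorescent replication assay: 50 nM final substrate added after a 15 min room-temperature compound preincubation with 10 nM enzyme. Signal taken at 0 min and again at 10 min.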
FEN1 inhibitor = human FEN1 inhibition | 0.35% of 390,000 active | Potency, µM (series often up to 114 µM), most hits filed as inhibitors | Recombinant FEN1 flap cleavage, fluorescence, 15 min | P39748; note: nearly all actives have a fitted effect of over 65% in size
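Nuclease activity of 10 nM FEN1 was measured after 15 min of room-temperature exposure to titrated compounds, by adding 50 nM flap substrate and reading plates at 0 and 15 min.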
POLI inh = DNA polymerase iota (human) inhibition; AID 588590; Potency, µM (titrated, usually from 115 µM), most hits filed as inhibitors; Pol iota fluorescent replication assay, 10 min; 1% of 390,000 active; Q9UNA4
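Fluorescent replication assay read twice, at 0 min and 10 min after adding 50 nM (final) substrate. Enzyme (10 nM) and compounds were first incubated 15 min at room temperature; enzyme-free buffer wells were negative controls.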
Pol kappa inh = DNA polymerase kappa (human) inhibition | Potency, µM (highest dose often 107 µM), hits mostly inhibitors | Q9UBT6 | 0.53% of 400,000 active | purified Pol kappa, fluorescent DNA synthesis assay, 10 min
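10 nM Pol kappa preincubated 15 min at room temperature with compounds, then reaction started with substrate at 50 nM final. Fluorescence read kinetically at 0 and 10 min; buffer-only wells served as negative control.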
Pol beta inh-2 = Human Pol beta inhibitor hit validation; 87% of 250 active; Pol beta primer extension/strand displacement, fluorescence kinetic; Potency, µM, hits mostly inhibitors; AID 540280; shares compounds with Pol beta inh-1; calls by dose curve
Klenow counter = counter-screen for DNA polymerase beta inhibitors: Klenow fragment inhibition. shares compounds with Pol beta inh-1. Klenow exo- polymerase counter-screen, fluorescent DNA substrate. activity change, negative = inhibition, % at 57.1 µM. 250 tested, under 10 active
HIV RT inh = counter-screen for DNA polymerase beta inhibitors: HIV-1 RT inhibition | shares compounds with Pol beta inh-1 | HIV-1 RT polymerase activity, counter-screen | activity % (negative = inhibition, positive = activation), % at 57.1 µM | 250 tested, under 10 active | AID 540301
POLB valid = validation of human DNA polymerase beta inhibitors | shares compounds with Pol beta inh-1 | radiolabeled primer extension gel assay, phosphorimager | inhibition, % at 10 µM | 91% of 110 active;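 active = inhibition at 10 µM of 30% or more; inconclusive = no clear call, values can overlap the other calls; inactive = inhibition at 10 µM under 30%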
Each line names hits and unclear results; the compound was inactive in the other large screens (follow-up assays come after a bar, where shown). Hits are enriched below; roughly 2.4% of the tested compounds scored in any of these assays. Unless noted, calls come from the whole dose curve; as a rule, active = well fitted curve in the direction sought with a large enough effect; inconclusive = small, poorly fitted or top-dose-only effect, or another doubt; inactive = no such curve, though single readings can be large; an effect the other way counts as inactive or inconclusive.

CC(C)(C)c1nc2ccccc2c2nnc(SCC(=O)Nc3nc4ccccc4s3)n12	Pol beta inh-1 0.18µM, POLI inh 45µM | Pol beta inh-2 inconclusive | Klenow counter inactive | HIV RT inh inactive | POLB valid 85
Cc1c2cnn(CC(=O)Nc3c(F)c(F)cc(F)c3F)c(=O)c2c(C)n1Cc1ccc(F)cc1	Pol beta inh-1 8.9µM (no result: WRN inhibitor, Pol eta inh, FEN1 inhibitor, POLI inh, Pol kappa inh) | Pol beta inh-2 25 | Klenow counter inactive | HIV RT inh inactive | POLB valid 100
CC1(C)S[C@@H]2[C@H](NC(=O)COc3ccccc3)C(=O)N2[C@@H]1C(=O)OCc1cccc2cccnc12	none (no result: Pol beta inh-1, WRN inhibitor, Pol eta inh)
Cc1cccc(Nc2nn3c(=O)c4ccccc4nc3s2)c1	Pol beta inh-1 10µM, Pol eta inh inconclusive, POLI inh inconclusive, Pol kappa inh inconclusive | Pol beta inh-2 4 | Klenow counter inactive | HIV RT inh inactive
COc1ccc(OCC(=O)OCCN2C(=O)c3ccccc3C2=O)cc1	Pol beta inh-1 20µM | Pol beta inh-2 31.6 | Klenow counter inactive | HIV RT inh inactive | POLB valid 84.5
COc1cccc2sc(Nc3nnc(-c4ccc(F)cc4)o3)nc12	Pol beta inh-1 13µM, Pol eta inh 50µM | Pol beta inh-2 35 | Klenow counter inactive | HIV RT inh inactive | POLB valid 85
CCOP(=O)(OCC)C(=Cc1cc(C(C)(C)C)c(O)c(C(C)(C)C)c1)P(=O)(OCC)OCC	none (no result: Pol beta inh-1, WRN inhibitor, Pol eta inh, FEN1 inhibitor, POLI inh)
COc1ccc(CCn2c(O)cc3nn(-c4nc5ccccc5s4)c(=O)c-3c2C)cc1	Pol beta inh-1 1.8µM, WRN inhibitor inconclusive, Pol eta inh 50µM, FEN1 inhibitor inconclusive, POLI inh inconclusive, Pol kappa inh 22µM | Pol beta inh-2 inconclusive | Klenow counter inactive | HIV RT inh inactive | POLB valid 97
CCCN1CCCC(c2cccc(S(C)(=O)=O)c2)C1 (stereo not drawn)	none (no result: Pol beta inh-1, WRN inhibitor, Pol eta inh, FEN1 inhibitor, POLI inh)
CN(C1CCCCC1)S(=O)(=O)c1ccc2c(c1)c(=O)c(C(=O)NCc1ccccc1Cl)cn2C	none (no result: WRN inhibitor)
COc1ccc(-c2ccccc2C2C3C=CCCC3(C)C(=O)N2Cc2ccccc2)cc1 (stereo not drawn)	none (no result: Pol beta inh-1, WRN inhibitor, Pol eta inh)
O=C(Nc1cc(Cl)cc(Cl)c1)c1ccc(Cn2c(=O)[nH]c3ccsc3c2=O)cc1	Pol beta inh-1 14µM, Pol eta inh inconclusive | Pol beta inh-2 inconclusive | Klenow counter inactive | HIV RT inh inactive | POLB valid 93
COc1cccc(CN(C(=O)c2ccco2)C2CCS(=O)(=O)C2)c1 (stereo not drawn)	none
O=C(CN1C(=O)c2ccccc2S1(=O)=O)Nc1ncccn1	none (no result: Pol beta inh-1)
Cc1cc(C)n2nc(SCc3cc(=O)oc4cc(O)ccc34)nc2n1	Pol beta inh-1 12.6µM (no result: WRN inhibitor, Pol eta inh, FEN1 inhibitor, POLI inh, Pol kappa inh) | Pol beta inh-2 22.4 | Klenow counter inactive | HIV RT inh inactive | POLB valid 83.8
O=C1CCC[C@@H]2CC(N(Cc3cc4ccccc4s3)c3ccccc3)C[C@@H]3CCN1[C@H]23 (stereo partly drawn)	none (no result: Pol beta inh-1, WRN inhibitor, Pol eta inh)
O=C(Nc1cccc(S(=O)(=O)NC2=NCCCCC2)c1)c1cc(-c2ccco2)nc2ccccc12	Pol beta inh-1 7.9µM, WRN inhibitor inconclusive, Pol eta inh inconclusive, POLI inh 14µM, Pol kappa inh 79µM | Pol beta inh-2 11 | Klenow counter inactive | HIV RT inh inactive
O=C(Nc1ccc2c(c1)OCO2)C1CCN(C(=O)CSc2ncnc3ccccc23)CC1	Pol beta inh-1 20µM, Pol eta inh 79µM, POLI inh inconclusive | Pol beta inh-2 35 | Klenow counter inactive | HIV RT inh inactive | POLB valid 85
Cc1cc(Br)cc2c1N(Cc1ccccc1OC(C)C)C(=O)C2=O	POLI inh inconclusive (no result: WRN inhibitor, Pol eta inh)
